Screening data: PubChem BioAssay, several laboratories
SENP6 inh = inhibitors of human SENP6 protease; inhibition, % at 10 µM; AID 2599; Q9GZR1; 1.8% of 330,000 active; Recombinant SENP6 catalytic domain, aminoluciferin luminescence;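 active = inhibition above about 50% at the single tested dose, limit read from the data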;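 also: plate controls were DMSO wells with enzyme for no effect and DMSO wells lacking enzyme for full effect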
Target sequence (Q9GZR1 628-1112 limits assumed): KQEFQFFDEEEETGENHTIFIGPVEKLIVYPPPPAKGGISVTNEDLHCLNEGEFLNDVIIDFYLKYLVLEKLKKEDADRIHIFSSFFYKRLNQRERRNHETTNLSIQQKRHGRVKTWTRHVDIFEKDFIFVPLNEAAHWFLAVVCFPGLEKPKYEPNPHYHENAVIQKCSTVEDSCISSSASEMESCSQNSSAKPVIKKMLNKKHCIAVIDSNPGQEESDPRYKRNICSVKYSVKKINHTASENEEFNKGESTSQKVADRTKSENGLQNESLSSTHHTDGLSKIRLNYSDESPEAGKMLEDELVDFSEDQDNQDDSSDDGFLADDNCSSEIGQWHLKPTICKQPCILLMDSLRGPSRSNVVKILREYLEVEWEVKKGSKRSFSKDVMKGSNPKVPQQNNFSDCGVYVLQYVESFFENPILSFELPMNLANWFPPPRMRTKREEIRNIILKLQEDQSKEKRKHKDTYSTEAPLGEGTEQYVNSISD
HSP90 refold inh = HSP90 refolding inhibition in rabbit reticulocyte lysate | luciferase refolding luminescence, 3 h | inhibition, % at 5.6 µM | 0.91% of 290,000 active;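 active = inhibition above the screen-wide mean plus 3 SD, computed separately per campaign, cut at about 16% in these data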;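 also: 0% = DMSO wells and 100% = 60 µM geldanamycin wells; inhibitors lower the luminescence because luciferase stays unfolded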
SENP7 inh = SENP7 protease inhibition | Q9BQF6 | recombinant SENP7, Z-RLRGG-aminoluciferin luminescence, 40 min | inhibition, % at 5 µM | 1.5% of 330,000 active | AID 434973;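 active = inhibition above about 50% at the single test dose, limit read from the data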;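 also: plate controls were DMSO with enzyme for no effect and no enzyme buffer wells for full effect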
SENP8 block-1 = blocks human SENP8 cleavage of Nedd8 substrate; AID 602440; 0.64% of 360,000 active; Q96LD8; inhibition, % at 20 µM; recombinant SENP8, Nedd8 substrate fluorescence; in the data active = inhibition mostly above about 40%, no sharp cut-off; inactive = mostly below about 27%
SENP8 block-2 = inhibitors of human SENP8 protease. AID 2540. purified SENP8, Z-RLRGG-aminoluciferin cleavage, luminescence. inhibition, % at 10 µM. Q96LD8. 1.2% of 330,000 active; in the data active = inhibition above about 50%
SENP8 conf = human SENP8 inhibition, confirmed; shares compounds with SENP7 inh; Recombinant SENP8, Z-RLRGG-aminoluciferin luminescence, 60 min; inhibition, % at 12.5 µM; 40% of 6,200 active; AID 488912;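 active = mean inhibition across replicates above about 50%, limit read from the data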
SENP6 conf = human SENP6 inhibition, confirmed; shares compounds with SENP7 inh; recombinant SENP6, Z-RLRGG-aminoluciferin luminescence; inhibition, % at 12.5 µM; 58% of 6,200 active; AID 488915
SENP7 conf = human SENP7 inhibition, confirmed; AID 488917; inhibition, % at 12.5 µM; shares compounds with SENP7 inh; recombinant SENP7, Z-RLRGG-aminoluciferin luminescence, 40 min; 69% of 6,200 active
Casp3 select = selectivity test for SENP inhibitors: human caspase-3 inhibition. shares compounds with SENP7 inh. purified caspase-3, Z-DEVD-aminoluciferin luminescence, 60 min. inhibition, % at 12.5 µM. 60% of 6,200 active;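 active = mean inhibition above about 50%, limit read from the data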;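 also: plate controls were enzyme with DMSO for no effect and wells without caspase-3 for full effect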
Target sequence (P42574 28-227 limits assumed): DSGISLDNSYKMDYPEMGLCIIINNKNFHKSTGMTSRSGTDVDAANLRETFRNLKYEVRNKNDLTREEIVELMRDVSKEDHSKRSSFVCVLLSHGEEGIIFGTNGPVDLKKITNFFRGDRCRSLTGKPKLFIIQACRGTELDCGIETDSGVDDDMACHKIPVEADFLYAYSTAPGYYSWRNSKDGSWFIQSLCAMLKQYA
Luc interf = counter-screen for SENP inhibitors: luminescence interference. Pre-incubated SENP8/Z-RLRGG-aminoluciferin, luciferase luminescence interference. shares compounds with SENP7 inh. 39% of 6,200 active. inhibition, % at 12.5 µM;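 active = mean inhibition above about 50% when retested at one dose, limit read from the data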;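 also: plate controls were DMSO wells with completed reaction for no effect and substrate without enzyme for full effect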
* marks the source's active call; other numbers are inactive results; i = inactive; . = no result shown. This is a sample that favours compounds with a hit; in the whole collection about 2.7% have one here.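 The calls were made as follows, unless noted: active = mean inhibition above about 50% in the one-dose retest (limit read from the data); inactive = the rest.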

SMILES	SENP6 inh	HSP90 refold inh	SENP7 inh	SENP8 block-1	SENP8 block-2	SENP8 conf	SENP6 conf	SENP7 conf	Casp3 select	Luc interf
Cc1cc(N(C)C)ccc1N=Nc1ccc2ncccc2c1	91.7*	2.9	96.3*	23.9	92.2*	90.1*	95.7*	49.4	42.6	55.8*
CC1CCN(c2ccc(NC(=O)c3ccc(Br)o3)cc2)CC1	80.9*	5.8	87.9*	9.8	56.0*	32.2	30.4	26.2	26.6	13.9
O=c1oc(/C=C/c2ccccc2)nc2sc3c(c12)CCC3	65.1*	-1.9	4.8	22.4	21.3	-20.0	-19.9	-3.7	16.7	-5.2
CC(C)Oc1ccc(NC(=O)Oc2ccccc2)cc1	88.0*	-0.9	-0.8	12.6	79.9*	0.8	100.0*	103.4*	98.4*	93.5*
C=CCn1c(CNC(=O)c2cccs2)nnc1SCC(=O)c1ccc(Br)cc1	5.7	-0.9	-0.7	31.3	-3.4	.	.	.	.	.
COc1ccccc1C(=O)N1CCc2ccccc21	-1.4	-2.8	-3.6	8.0	3.5	.	.	.	.	.
Oc1cccc2c(NC(=S)Nc3ccc(SC(F)F)cc3)cccc12	85.1*	13.2	29.9	-185.4	52.8*	24.2	19.6	-0.4	4.2	10.0
COc1ccccc1-c1cc(C(F)(F)F)nc(S(=O)(=O)CCCC(=O)Nc2cc(C)on2)n1	-15.5	-1.0	-3.5	-367.0	-11.4	.	.	.	.	.
Cn1c(SCc2ccccc2F)nc2cccnc21	60.4*	-0.9	47.9	10.4	25.3	53.5*	50.7*	80.9*	63.5*	57.4*
COc1ccc(C(=O)Nc2ccc(N3CCCC3)cc2)cc1OC	94.4*	0.5	19.3	-10.6	94.6*	87.6*	97.8*	101.7*	97.8*	89.3*
Cc1ccsc1C(=O)Nc1ccc2c(c1)OCCO2	85.7*	14.6	91.8*	-3.6	84.8*	90.1*	90.2*	99.0*	95.4*	91.0*
CCN(CC)C(=O)C1=C(C)N(Cc2ccc(F)cc2)C(=O)C(CC(=O)NCc2ccco2)C1 (stereo not drawn)	.	.	.	8.2	.	.	.	.	.	.
C=CCn1c(C)cc(C(=O)CSc2nc3ccccc3c(=O)[nH]2)c1C	-21.8	1.2	-1.5	23.2	-1.2	.	.	.	.	.
CCOC(=O)c1cc2c(=O)c3ccccc3oc2nc1C	58.0*	3.6	58.4*	7.0	43.6	42.3	42.8	67.2*	73.6*	18.8
Cc1nnc(NC(=O)c2cc3ccccc3o2)s1	-1.8	-3.6	1.5	-13.8	-4.7	.	.	.	.	.
CCC(C)c1ccccc1N1CC(C(=O)NCCC2=CCCCC2)CC1=O (stereo not drawn)	-12.0	.	-5.6	10.1	3.7	.	.	.	.	.
O=C1OC(c2ccc(O)cc2)(c2ccccc2O)c2ccccc21 (stereo not drawn)	.	.	.	7.6	.	.	.	.	.	.
O=C(Nc1scc(-c2ccccc2)c1C(=O)O)c1ccccc1F	74.7*	-0.3	15.2	-45.3	68.0*	82.2*	78.7*	90.2*	85.1*	79.8*
Cc1cc(C(=O)Nc2cccc(C(=O)O)c2)c(C)o1	89.8*	4.6	83.8*	13.4	68.4*	-7.9	80.9*	97.8*	49.3	88.3*
O=C(NCCc1ccccc1)C(=O)NCC1OCCN1S(=O)(=O)c1ccccc1 (stereo not drawn)	9.2	-3.4	-0.5	14.3	-0.6	.	.	.	.	.
OCCC1CN(Cc2cccc3c2OCO3)CCN1C1CCCCC1 (stereo not drawn)	-5.9	0.4	2.1	14.7	-4.5	.	.	.	.	.
COC(=O)C1CCN(Cc2c(C(=O)N3C[C@@H](C)O[C@@H](C)C3)nc3ccc(Cl)cn23)CC1	-1.6	-4.0	-11.1	16.1	-3.3	.	.	.	.	.
O=c1c2ccccc2nc2n1CCc1c-2[nH]c2ccccc12	63.9*	.	89.3*	-378.0	48.4	33.2	28.9	27.7	25.0	18.6
CCOC(=O)CCS(=O)(=O)c1ccc(-c2ccc(S(=O)(=O)CCC(=O)OCC)cc2)cc1	-20.0	2.5	58.2*	3.3	6.4	3.3	3.0	-1.7	-2.5	-0.7
CCCOc1ccc(C(=O)Nc2ccc3c(c2)OCCO3)cc1	63.7*	8.6	76.3*	9.1	72.9*	21.2	48.3	93.4*	74.5*	7.5
SMILES	SENP6 inh	HSP90 refold inh	SENP7 inh	SENP8 block-1	SENP8 block-2	SENP8 conf	SENP6 conf	SENP7 conf	Casp3 select	Luc interf
O=C(OCc1ccccc1Cl)c1cccnc1Cl	63.0*	4.2	28.3	10.8	19.6	32.4	34.9	71.6*	42.1	36.3
C/C(Cl)=C\Cn1c(O)c(N=NC(N)=S)c2cc(Br)ccc21	-12.5	-5.3	-4.2	17.1	-9.3	.	.	.	.	.
O=[N+]([O-])c1ccc2nc(N3CCCC3)sc2c1	27.3	-4.5	43.8	9.3	24.2	.	.	.	.	.
CC1=NN(c2ccccc2)C(=O)/C1=C\c1ccc(Br)s1	20.0	2.2	43.6	17.4	2.0	.	.	.	.	.
Cc1nn(C)c(C(=O)Nc2ccc3c(c2)OCO3)c1[N+](=O)[O-]	-0.5	-3.4	-5.9	12.0	3.3	.	.	.	.	.
COc1ccc(C=Nc2ccc3[nH]ncc3c2)c(O)c1	62.4*	3.9	17.6	-178.9	-6.7	17.2	4.1	10.0	9.6	5.6
CCC(=O)c1c(NCCc2ccccc2)cc(C)oc1=O	10.7	-0.4	-0.1	13.0	2.6	.	.	.	.	.
CCc1nc(SCc2ccccc2C)n[nH]1	-3.3	-5.0	-12.0	13.4	-11.8	.	.	.	.	.
Cc1c(CC(=O)N[C@@H](C)C(=O)O)c(=O)oc2cc3c(cc12)CCC(C)(C)O3	-7.6	-2.9	-3.9	-313.3	-2.3	.	.	.	.	.
COc1cccc(-c2nc(CS(=O)(=O)CC(=O)Nc3cc(C)ccc3C)c(C)o2)c1	13.9	0.2	-0.1	-2.8	4.0	.	.	.	.	.
COc1ccc(-c2cc(=Nc3ccc(C(=O)O)cc3)c3cc(C)ccc3o2)cc1	65.8*	2.1	89.5*	-445.7	78.6*	-3.5	81.0*	93.3*	83.8*	63.9*
Clc1ccc(COn2nnc3ccccc32)c(Cl)c1	60.0*	5.0	36.0	-7.9	10.4	45.8	46.2	76.6*	35.7	47.0
NNC(=O)c1cccc(COc2cccc(Br)c2)c1	0.9	-1.2	-4.0	10.2	-2.3	.	.	.	.	.
Cc1ccc2c(c1)COc1c3ccc(C(=O)N4CCCCC4)cc3nn1-2	84.2*	.	80.2*	-33.3	81.3*	45.1	87.0*	95.8*	86.4*	18.0
N#Cc1c(N)n(CCNC(=O)c2ccc(Cl)cc2)c2nc3ccccc3nc12	69.8*	3.7	41.2	i	42.3	4.2	6.0	4.9	2.4	-5.3
